High-throughput results (PubChem BioAssay)
A selection: hits, their analogues and other compounds. The true share with any hit is near 19%.
HT1080 IDH1KD tx – toxicity to HT-1080 IDH1 knockdown cells (counter line) | HT-1080 IDH1 knockdown viability, ATP luminescence, 48 h | Potency, µM (doses to about 46.1 µM), without a hit: at the highest dose activity, negative = toxicity, most hits filed as cytotoxic | hit rate 2% among 360,000 | AID 686971;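 note: potency is the fitted concentration of half-maximal effect; 0% = DMSO wells and -100% = cell-free medium wells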
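After a 2 h attachment period, IDH1KD HT-1080 cells took pin-transferred compound for 48 h at 37 °C; ATP-based luminescence after 10 min room-temperature reagent incubation reported viability.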
TDP1 cell CPT – growth inhibition of DT40 Tdp1-/-;hTDP1 cells with camptothecin (screen for TDP1 inhibitors) | chicken DT40 Tdp1-/-;hTDP1 cells + 20 nM CPT, ATP luminescence, 48 h | Potency, µM (titrated, usually from 46.2 µM), inactives show top-dose activity change, negative = growth inhibition, actives largely listed as inhibitors | hit rate 12% among 420,000 | AID 686979; note: potency is the fitted concentration of half-maximal effect; nearly all actives have a fitted effect of over 55% in size
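Chicken DT40 Tdp1-/- cells stably complemented with human TDP1 were seeded at 400 cells/well in medium containing 20 nM camptothecin, exposed to pin-transferred compounds, and grown at 37 °C for at least 48 hr. Viability was read as ATP luminescence.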
DT40 TDP1 no CPT – qHTS for Inhibitors of human tyrosyl-DNA phosphodiesterase 1 (TDP1): qHTS in cells in absence of CPT; DT40 Tdp1-/- hTDP1 cells, no CPT, ATP luminescence, 48 h; Potency, µM (top dose mostly 46.2 µM), for inactives: at the highest dose activity change, negative = growth inhibition, actives largely listed as inhibitors; hit rate 15% among 420,000; note: potency is the fitted concentration of half-maximal effect; nearly all actives have a fitted effect of over 55% in size
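Luminescent ATP content (CellTiter-Glo) served as the growth readout. Knockout chicken DT40 cells expressing human TDP1 were exposed to compounds without camptothecin for a minimum 48 hr at 37 °C.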
HT1080-NT tox – kills 2HG-producing HT-1080-NT fibrosarcoma cells | HT-1080-NT fibrosarcoma viability, CellTiter-Glo ATP luminescence, 48 h | hit rate 1.6% among 360,000 | Potency, µM (titrated, usually from 46.1 µM), for inactives: at the highest dose activity, negative = less viability, usual class: cytotoxic;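 note: NT is the 2HG producing partner of a matched IDH1 knockdown line; potency is the fitted concentration of half-maximal effect; 0% = DMSO-treated cells and -100% = media-only wells without cells; nearly all actives have a fitted effect of over 55% in size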
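HT-1080-NT; 750 cells/well; 5% FBS RPMI; 48 h compound, 37 degrees C; CellTiter-Glo luminescence; curve fitting and curve-class assignment.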
IL-1B inflam inh – inflammasome signaling inhibition, IL-1 beta readout | THP-1 LPS/ATP IL-1B secretion, AlphaLISA, 16 h; hits give low values | activity change, % at 57.5 µM | hit rate 4.7% among 360,000; in the data active = activity change below about -50%; inconclusive = mostly about -30% to -49%
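Secreted IL-1B measured by AlphaLISA bead assay after 16 h compound exposure of THP-1 cells; compounds (final up to 57.5 uM) added 1 h before LPS (250 ng/mL) and ATP (1.25 mM) stimulation; lower signal means less secretion.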
* = called active by the depositor; [ ] = dose if it differs, or a comment. Unless noted, calls come from the whole dose curve; as a rule, active = well fitted curve in the direction sought with a large enough effect; inconclusive = small, poorly fitted or top-dose-only effect, or another doubt; inactive = no such curve, though single readings can be large; an effect the other way counts as inactive or inconclusive. Unless noted, % is set by controls: 0 for no effect and ±100 for the full control effect.

`COc1ccc(OC)c(C=Cc2ccc([N+](=O)[O-])cc2)c1` gave HT1080 IDH1KD tx -0.8%, TDP1 cell CPT -11.9%, DT40 TDP1 no CPT inconclusive, HT1080-NT tox -16.4% and IL-1B inflam inh -15.5.
For Cc1cc(N(C)C)cc(C)c1/C=C/c1cc[n+](C)c2ccccc12 the results were TDP1 cell CPT 0.562µM* and DT40 TDP1 no CPT 0.562µM*.
CN(C)Cc1csc(NC(=O)Nc2ccccc2Cc2ccccc2)n1 was read as HT1080 IDH1KD tx inconclusive, TDP1 cell CPT inconclusive, DT40 TDP1 no CPT inconclusive, HT1080-NT tox 14.6µM* and IL-1B inflam inh -17.2.
CCC1CN(Cc2cn[nH]c2-c2ccc(OC)cc2)Cc2cc(OC)ccc2O1 (stereo not given) was read as TDP1 cell CPT -4.2%[9.04 µM] and DT40 TDP1 no CPT inconclusive.
Screening CCOC(=O)c1ccc(NC(=O)CCS(=O)(=O)Cc2ccccc2)cc1 returned HT1080 IDH1KD tx -13.2%, TDP1 cell CPT 25.0%, DT40 TDP1 no CPT 2.7%, HT1080-NT tox -1.8% and IL-1B inflam inh 6.8.
`CCCCN(Cc1cc2cc(OC)ccc2[nH]c1=O)S(=O)(=O)c1ccc(C)cc1` gave HT1080 IDH1KD tx -28.0%, TDP1 cell CPT 10.3µM*, DT40 TDP1 no CPT 7.31µM*, HT1080-NT tox inconclusive and IL-1B inflam inh -20.2.
CCOC(=O)N1CCN(c2ncnc3c2[nH]c2ccc(F)cc23)CC1 was read as HT1080 IDH1KD tx inconclusive, TDP1 cell CPT 6.51µM*, DT40 TDP1 no CPT 2.06µM*, HT1080-NT tox -0.9% and IL-1B inflam inh -3.2.
Screening Cc1cc(C)n(-c2nc3c(c(=O)[nH]c(=O)n3C)n2C(C)C)n1 returned HT1080 IDH1KD tx -7.5%, TDP1 cell CPT 0.6%, DT40 TDP1 no CPT 2.4%, HT1080-NT tox 1.0% and IL-1B inflam inh 12.7.
O=C(c1ccc(OC2CCN(CCc3ccccc3)CC2)cc1)N1CCC[C@H]1CO was read as HT1080 IDH1KD tx 2.7%, TDP1 cell CPT -11.4%, DT40 TDP1 no CPT 1.0%, HT1080-NT tox -9.4% and IL-1B inflam inh -20.7.
Screening Cc1ccccc1OCC(O)Cn1c(Br)nc2c1c(=O)[nH]c(=O)n2C (stereo not given) returned HT1080 IDH1KD tx -10.2%, TDP1 cell CPT 13µM*, DT40 TDP1 no CPT inconclusive, HT1080-NT tox -0.8% and IL-1B inflam inh 42.8.
COc1ccc(-c2cc(C(F)(F)F)nc(S(=O)(=O)CCCC(=O)Nc3cccnc3Cl)n2)cc1OC was read as HT1080 IDH1KD tx 10.3µM*, TDP1 cell CPT 2.31µM*, DT40 TDP1 no CPT 3.66µM*, HT1080-NT tox inconclusive and IL-1B inflam inh -107.2*.
`CCOC(=O)c1cc(CC)sc1NC(=O)CC1Sc2ccc(C(F)(F)F)cc2NC1=O` (stereo not given) gave HT1080 IDH1KD tx 12.5%, TDP1 cell CPT inconclusive, DT40 TDP1 no CPT inconclusive, HT1080-NT tox 17.8% and IL-1B inflam inh -7.0.
CCOc1ccccc1-n1c(SCC(=O)NC2CCCC2)nnc1-c1ccoc1C was read as HT1080 IDH1KD tx 2.7%, TDP1 cell CPT inconclusive, DT40 TDP1 no CPT 14.1µM*, HT1080-NT tox 6.7% and IL-1B inflam inh -10.1.
For O=C(Nc1cccc(S(=O)(=O)N2CCCC2)c1)c1cccnc1 the results were HT1080 IDH1KD tx 4.5%, TDP1 cell CPT -18.3%, DT40 TDP1 no CPT 0.4%, HT1080-NT tox -0.1% and IL-1B inflam inh 36.3.
`COc1ccc(C)cc1NC(=O)C1CCN(S(=O)(=O)Cc2ccccc2)CC1` gave TDP1 cell CPT 5.7% and DT40 TDP1 no CPT 2.6%.
For Cc1ccc(NC(=O)CCC(=O)N/N=C/c2cc([N+](=O)[O-])ccc2O)cc1 the results were HT1080 IDH1KD tx inconclusive, TDP1 cell CPT inconclusive, DT40 TDP1 no CPT inconclusive, HT1080-NT tox inconclusive and IL-1B inflam inh 65.2.
`Cc1ccc(C)c(OCC(=O)N(C)CC(=O)Nc2ccc(Cl)c(C(F)(F)F)c2)c1` gave HT1080 IDH1KD tx -28.5%, TDP1 cell CPT inconclusive, DT40 TDP1 no CPT inconclusive, HT1080-NT tox -20.0% and IL-1B inflam inh -13.4.
`COc1ccc(NC(=O)CSc2ncc(-c3ccc(Cl)cc3)[nH]2)cc1OC` gave TDP1 cell CPT inconclusive and DT40 TDP1 no CPT 14.6µM*.
`CCN(CC)CCNC(=O)c1cc2c(=O)n(C)c3ccccc3c2n1C` gave HT1080 IDH1KD tx -2.9%, TDP1 cell CPT inconclusive, DT40 TDP1 no CPT inconclusive, HT1080-NT tox -4.1% and IL-1B inflam inh inconclusive.
For COc1ncc2nc(CCc3ccccc3)c(=O)n(Cc3ccc(F)cc3)c2n1 the results were TDP1 cell CPT inconclusive and DT40 TDP1 no CPT 23.1µM*.
Cc1ccc(Cl)cc1N1CCN(C(=O)Cc2cn(C)c3ccccc23)CC1 was read as HT1080 IDH1KD tx inconclusive, TDP1 cell CPT inconclusive, DT40 TDP1 no CPT inconclusive, HT1080-NT tox inconclusive and IL-1B inflam inh -29.7.
For COc1ccccc1CN(C)CC(=O)Nc1ccccc1-c1ccccc1 the results were HT1080 IDH1KD tx -18.9%, TDP1 cell CPT inconclusive, DT40 TDP1 no CPT 23.1µM*, HT1080-NT tox -6.8% and IL-1B inflam inh -82.0*.
`COc1ccccc1CNc1nc(NCc2ccccc2OC)c2sccc2n1` gave HT1080 IDH1KD tx 23.1µM*, TDP1 cell CPT 11.6µM*, DT40 TDP1 no CPT 14.6µM*, HT1080-NT tox 20.6µM* and IL-1B inflam inh -52.2*.
Screening CCCc1c(C(=O)N/N=C(\C)c2ccc(CC(C)C)cc2)nnn1-c1nonc1N returned HT1080 IDH1KD tx -18.5%, TDP1 cell CPT 11.6µM*, DT40 TDP1 no CPT 6.51µM*, HT1080-NT tox -3.0% and IL-1B inflam inh 4.5.
